Bioassay records as filed in PubChem BioAssay.
The list is not random: actives were taken first. Their share in the collection is about 1.2%.
AMA1-RON2 inh: AMA1-RON2 (P. falciparum) interaction inhibition | Potency, µM (series often up to 58.2 µM), without a hit: at the highest dose activity change, negative = inhibition, usual class: inhibitors | hit rate 0.2% among 360,000 | AID 720542 | AlphaScreen AMA1-biotinylated RON2 peptide binding;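 further: 0% = vehicle wells and -100% = peptide control; nearly all actives have a fitted effect of over 45% in size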
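AMA1 (3D7) with his tag at 25 nM final met compounds first, then biotinylated RON2 peptide at 25 nM; detection used donor plus acceptor beads, 10 µg/mL apiece, read by AlphaScreen after 30 min at room temperature.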
LmPK inhibitor: LmPK (Leishmania mexicana) enzyme inhibition | AID 1721 | Potency, µM (titrated, usually from 57.5 µM), for the others: at the highest dose activity change, negative = inhibition, actives largely listed as inhibitors | purified LmPK, Kinase-Glo ATP luminescence, 1 h | Q27686 | hit rate 0.37% among 290,000; further: on the % scale 0 is the no-effect control and ±100 the full control effect
Target sequence (Q27686 whole entry, looked up): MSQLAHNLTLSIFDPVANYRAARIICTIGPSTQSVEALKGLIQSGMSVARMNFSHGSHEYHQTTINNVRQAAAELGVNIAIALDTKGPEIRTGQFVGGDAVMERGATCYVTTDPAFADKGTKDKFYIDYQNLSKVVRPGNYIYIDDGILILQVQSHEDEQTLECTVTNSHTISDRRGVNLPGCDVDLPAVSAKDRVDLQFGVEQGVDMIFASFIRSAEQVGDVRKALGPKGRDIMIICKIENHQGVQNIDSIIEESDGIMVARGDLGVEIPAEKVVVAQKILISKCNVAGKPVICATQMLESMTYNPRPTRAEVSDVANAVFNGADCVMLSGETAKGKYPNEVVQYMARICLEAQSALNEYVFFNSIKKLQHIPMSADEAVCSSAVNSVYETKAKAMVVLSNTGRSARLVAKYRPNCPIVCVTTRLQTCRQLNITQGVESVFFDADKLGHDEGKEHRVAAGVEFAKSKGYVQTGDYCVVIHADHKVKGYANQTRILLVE
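qHTS format; LmPK 0.1 nM; substrates PEP 0.5 mM and ADP 0.1 mM. One-hour room-temperature incubation, then coupled luciferase luminescence; 0.5 nM enzyme wells mark activation.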
Tb PYK inh: T. brucei pyruvate kinase inhibition; TbPYK enzyme, Kinase-Glo Plus ATP luminescence, 45 min; Potency, µM (titrated, usually from 76.8 µM), inactives show top-dose activity, negative = inhibition, hits mostly inhibitors; hit rate 0.12% among 410,000; further: on the % scale 0 is the no-effect control and ±100 the full control effect; nearly all actives have a fitted effect of over 50% in size
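Assay buffer: 50 mM TEA pH 7.2, 100 mM KCl, 10 mM MgCl2, 0.05% BSA, 0.01% Tween-20. Pyruvate kinase from T. brucei plus substrate met compound, then ADP (130 uM final). Luminescence was read post 45 min RT.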
FBPA Giardia inh: inhibitors of Giardia lamblia fructose-1,6-bisphosphate aldolase; purified Giardia FBPA; A8B2U2; Potency, µM (doses to about 59.6 µM), for the others: top-dose activity, negative = inhibition, actives largely listed as inhibitors; hit rate 0.71% among 290,000; AID 2451; further: on the % scale 0 is the no-effect control and ±100 the full control effect; nearly all actives have a fitted effect of over 55% in size
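Giardia FBPA (40 nM reagent) was preincubated 10 min at RT with compound (up to 57.5 uM final), then substrate plus GAPDH/TPI/NAD/arsenate coupling system with diaphorase/resazurin was added; resorufin fluorescence (525/598 nm) was read after 20 min.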
NS1 inh: blocks influenza NS1 protein function. Potency, µM (doses to about 46.1 µM), for the others: at the highest dose activity, positive = more growth. hit rate 0.4% among 270,000. AID 2326; calls by dose curve; further: actives are rising curves; nearly all actives have a fitted effect of over 50% in size
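Read-out: OD600 growth recovery of NS1-expressing budding yeast. Cells grown overnight at 30C in -URA glucose medium, washed, resuspended and diluted 1:100 in 2% galactose assay medium, pH 6.0. Same strain lacking NS1 served as positive control.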
Active calls of the source: *; ? = inconclusive; . = no result shown; ! = a repeat was not active; [ ] = dose if it differs, or a comment. Unless noted, the call rests on the fitted dose curve; in most records, active means well fitted curve in the direction sought with a large enough effect; inconclusive means small, poorly fitted or top-dose-only effect, or another doubt; inactive means no such curve, though single readings can be large; an effect the other way counts as inactive or inconclusive. Potency means the concentration at half of the fitted maximal effect.

SMILES	AMA1-RON2 inh	LmPK inhibitor	Tb PYK inh	FBPA Giardia inh	NS1 inh
COc1cccc(/C=N/Nc2ncccc2[N+](=O)[O-])c1OC	29.9%	14.1µM*	?	-2.6%	-0.4%
CCOc1ccc(N/C=C/C(=O)c2ccccc2)c([N+](=O)[O-])c1	?	3.98µM*	25.1µM*	3.6%	-13.5%
CCC(=O)Nc1ccccc1N1CCN(c2ccc(F)cc2)CC1	13.4%	-1.6%	-7.0%	-6.5%	8.7%
Fc1ccc(NCc2n[nH]c(=S)n2Cc2ccccc2)cc1	81.1%	?	7.08µM*	2.0%	.
O=c1c(-c2n[nH]c(=S)n2-c2ccccc2)cccn1Cc1cccc(Cl)c1	128.0%	-3.8%	12.6µM*	0.5%	.
CO[C@H]1[C@@H](O)[C@H](N)[C@@H](O[C@H]2O[C@@H]([C@H](C)N)CC[C@H]2N)[C@H](O)[C@@H]1N(C)C(=O)CN	.	.	7.8%	.	.
CCCCc1n[nH]c(=S)n1Cc1ccc(Cl)cc1	9.6%	?	10µM*	1.0%	.
Cc1ccc(COc2ccsc2-c2n[nH]c(=S)n2C)cc1	1.8%	-19.1%	.	-2.1%	-4.0%
O=C1C=C(Nc2ccccc2C(=O)O)c2ccccc2C1=O	0.0%	-28.6%	-16.1%	1.58µM*	-39.6%
CCOc1ccccc1C1C(C(=O)N2CCCCC2)=C(C)Nc2nc3ccccc3n21 (stereo unspecified)	.	.	-1.9%	.	.
COCCOC(=O)CSc1ncccc1-c1nc2cc(C)c(C)cc2[nH]1	8.4%	14.1µM*	-7.0%	-20.7%	.
Nc1ccccc1S(=O)(=O)Nc1cccc2cccnc12	.	.	.	14.1µM*	.
CC1CN(Cc2c(O)ccc3c2oc(=O)c2ccccc23)CC(C)O1 (stereo unspecified)	?	-1.4%	?	15.8µM*	5.4%
CC#CCN1c2ccccc2[C@]23C[C@@H](C(=O)OC)N(S(=O)(=O)CCCC)C2=NC(C(=O)OC)=C(C(=O)OC)[C@H]13	.	-0.1%[11.5 µM]	.	0.7%[12.9 µM]	.
O=C(O)c1ccccc1-c1ccc(/C=c2\sc3nc4cc(Br)cnc4n3c2=O)o1	10.6µM*	8.9%	?	-25.1%	13.7%
O=C(O)c1ccc(-c2nnc(-c3ccc([N+](=O)[O-])cc3)o2)cc1	46.1%	1.5%	2.6%	-2.2%	18.5%
Nc1ccc(C(=O)O)c(O)c1 (tested in a mixture with another compound)	.	.	.	-14.8%	.
S=c1[nH]nc(-c2ccco2)n1/N=C/c1ccccc1Cl	65.0%	-8.0%	?	-1.2%	5.1%
Oc1cccc(C=NCc2ccccc2)c1O	-14.6%	-22.9%	-17.8%	7.06µM*	3.9%
Cc1cn2c(=O)c3ccccc3nc2n2c(=O)c3ccccc3nc12	.	.	.	0.3%	.
Oc1ccccc1/C=N/Nc1nn[nH]n1	42.1%	-11.9%	-12.9%	?	5.4%
O=C(Cc1ccc(S(=O)(=O)N2CCOCC2)s1)Nc1ccc2c(c1)CCC2	-5.0%	4.3%	3.5%	-1.2%	?
C[c-]1[c-](C)[c-](C)[c-](C)[c-]1C.[Fe].c1cc2nccc(N3CCCC3)[c-]2c1 (stereo unspecified)	?	31.6µM*!	-16.2%	?	-5.7%
Cc1ccc2[nH]c(=O)c(CN(Cc3ccccc3)C(=S)NCCCN(C)C)cc2c1	5.1%	15.8µM*	-6.0%	-4.7%	-34.7%
CCOc1ccc2[nH]c(=O)c(C(c3nnnn3Cc3ccco3)N3CCN(C)CC3)cc2c1 (stereo unspecified)	-3.6%	-6.3%	-5.4%	0.889µM*	-61.4%
SMILES	AMA1-RON2 inh	LmPK inhibitor	Tb PYK inh	FBPA Giardia inh	NS1 inh
c1ccc(-c2ccc(-c3nccc4ccccc34)[nH]2)cc1	.	25.1µM*	.	-4.6%	-70.5%
CC[n+]1c(C)sc2c3ccsc3ccc21	-27.5%	-9.5%	3.98µM*	-8.3%	.
Cc1cc2nc(-c3cccnc3SCC(=O)NC(C)C)[nH]c2cc1C	7.8%	?	-7.5%	-10.2%	.
Cc1ccc(-c2noc(C3CCCN(C(=O)c4ccccc4)C3)n2)o1 (stereo unspecified)	0.4%	-13.6%	-4.4%	0.3%	-7.5%
Cc1ccc(NC2=CC(=O)c3sc(C)nc3C2=O)cc1	.	.	.	-11.4%	.
Nc1ccc2ncccc2c1	18.2%	-10.2%	-28.1%	2.23µM*	-3.7%
CN(C)c1ccc(Sc2ccc3nc(N)nc(N)c3c2)cc1	10µM*	.	-25.3%	.	.
S=c1[nH]cc(-c2ccccc2)n1-c1ccccc1	-16.2%	3.16µM*	?	-5.2%	0.8%
CSC(=[SH+])N=N/C(=C1/C=CC=CN1)c1ccccn1.[Cu][Br]	.	.	.	.	21.0%
CC1=C(C)/C(=N\OS(=O)(=O)c2ccc(C)cc2)C=CC1=O	?	1.4%	-10.5%	3.97µM*	-40.0%
COc1ccc(-c2ccc(C(c3c(C)[nH][nH]c3=O)c3c(C)[nH][nH]c3=O)o2)c([N+](=O)[O-])c1	49.4%	-7.1%	-6.9%	6.29µM*	-1.3%
COc1ccc(OCC(=O)NCc2ccc3c(c2)CCN3C(=O)c2cccc(C)c2)cc1	.	.	0.5%	.	.
Cc1cc(-c2ccccc2)nc(-c2ccccc2)c1C	10.1%	7.08µM*	7.6%	-25.5%	-42.9%
CC(=O)N1CCC2(CCCN(C(=O)Nc3cccc(C#N)c3)C2)CC1	.	.	2.2%	-0.7%	.
COc1ccc(CSc2nc3ccccc3[nH]2)cc1	-1.6%	15.8µM*	-10.2%	-4.6%	-1.7%
COc1ccc(/C=C/C(=O)C2C(=O)C=C(C)OC2=O)cc1O (stereo unspecified)	8.2%	15.8µM*	-7.8%	?	-1.2%
N#CC1=C(S)N=C(N)C(c2nc(-c3ccccc3)cs2)C12CCCC2 (stereo unspecified)	59.6%	-10.0%	0.3%	10.3%	21.9%
O=C(NCc1cccc(Cl)c1)c1cccn1-c1nnc(N2CCCC2)s1	.	.	2.6%[15.4 µM]	.	.
O=c1cc(OCc2ccccc2)cc[nH]1	1.12µM*	.	0.2%	.	.
CC(=O)C(=Nc1ccccc1Cl)NNc1ccc(Cl)cc1	20µM*	4.6%	-4.3%	-4.1%	?
